CCHF vOTU inh-1 = blocks the CCHF virus ovarian tumor domain protease; AID 651958; CCHFV vOTU protease, Pep-AMC fluorescence; hit rate 0.55% among 370,000; inhibition, % at 11.5 µM; note: 0% = vehicle wells with enzyme and 100% = no enzyme wells
BJeLR lethal = BJeLR cell viability loss | BJeLR (HRASV12) viability, CellTiter-Glo ATP luminescence, 48 h | inhibition, % (no concentration beside the values) | hit rate 0.17% among 300,000 | AID 1554; in the data active = inhibition above about 50%
MazEF act = increases E. coli MazEF RNase cleavage of RNA | FAM/BHQ RNA-DNA oligo cleavage fluorescence, 5 h | activation, % at 20 µM | hit rate 0.32% among 350,000 | P0AE70; in the data active = activation above about 50%
Target sequence (P0AE70 whole entry, looked up): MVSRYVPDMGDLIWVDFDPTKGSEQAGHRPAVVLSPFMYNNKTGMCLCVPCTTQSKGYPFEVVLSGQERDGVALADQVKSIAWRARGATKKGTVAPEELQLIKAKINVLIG
VHR inh abs = blocks human VHR1 dual specificity phosphatase | recombinant VHR phosphatase, pNPP absorbance | inhibition, % at 13.3 µM | hit rate 0.52% among 290,000 | AID 1654; in the data active = inhibition above about 50%
Target sequence (P51452 whole entry, looked up): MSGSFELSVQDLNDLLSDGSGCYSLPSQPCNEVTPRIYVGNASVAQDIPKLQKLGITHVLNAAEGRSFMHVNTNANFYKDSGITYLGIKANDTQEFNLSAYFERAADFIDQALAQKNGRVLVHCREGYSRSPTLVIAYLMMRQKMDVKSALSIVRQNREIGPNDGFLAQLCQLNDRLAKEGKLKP
SARS 3CLpro inh = SARS-CoV 3CLpro protease inhibition; recombinant SARS-CoV 3CLpro, quenched FRET peptide cleavage; hit rate 0.14% among 290,000; inhibition, % at 6 µM; AID 1706; in the data active = inhibition above about 12%
CCHF vOTU inh-2 = CCHFV vOTU protease inhibition, confirmation; hit rate 17% among 1,900; Recombinant CCHFV vOTU, Pep-AMC fluorescence; AID 686976; shares compounds with CCHF vOTU inh-1; inhibition, % at 11.5 µM
* = called active by the depositor; · = no result shown. Only some compounds are listed: those with a hit (about 1.4% of all), similar ones and a draw of the others. Cut-off read from the data, not from the text of the source, unless noted: active = inhibition above about 30%; inactive = the rest.

SMILES | CCHF vOTU inh-1 | BJeLR lethal | MazEF act | VHR inh abs | SARS 3CLpro inh | CCHF vOTU inh-2
Cc1ccc(S(=O)(=O)NCCOc2cc(C)ccc2C)cc1 | 30.3* | -3.1 | -3.9 | -5.4 | 1.0 | -8.5
C=CC[C@@H](CC(=O)N[C@@H](CO)Cc1ccccc1)C(=O)N[C@H](COC(=O)[C@H](CC=C)CC(=O)OC(C)(C)C)Cc1c[nH]c2ccccc12 | 24.5 | · | 0.6 | · | · | ·
COc1ccccc1/C=C1\SC(=S)N(NS(=O)(=O)c2ccc(C)cc2)C1=O | 35.6* | -8.8 | 0.5 | 10.4 | 4.2 | 1.4
CCOc1ccc(/C=C2\SC(=S)N(NS(=O)(=O)c3ccccc3)C2=O)cc1OC | 40.8* | -9.1 | -1.0 | 13.3 | 10.5 | 9.9
COC(=O)[C@]12C[C@H](CC(=O)N3CCSCC3)C(=O)N(Cc3ccc(Cl)cc3Cl)C1=C[C@H](C(C)C)O[C@@H]2C1CC1 | 12.2 | · | · | · | · | ·
Cc1nc2ccc(S(=O)(=O)NCC(=O)NCc3ccccc3C)cc2s1 | -0.4 | · | · | · | · | ·
CN(C)c1ccc(C=c2c3ccccc3n3c2cc(-c2ccc(Cl)cc2)[n+]3C)cc1 | 46.6* | · | -18.0 | · | · | 10.0
Oc1ccccc1/C=N/Nc1nn[nH]n1 | -11.7 | -9.1 | -2.5 | 20.1 | 3.7 | ·
CCN(CC)c1ccc(CNc2nc3ccccc3n2CCN2CCCCC2)cc1 | 29.6* | 4.3 | 0.6 | 19.1 | 0.4 | 0.9
CCOc1ccccc1N1C(=O)NC(=O)/C(=C/c2ccc3c4c(cccc24)CC3)C1=O | -29.8 | -3.9 | -14.8 | 21.9 | 2.5 | ·
CCc1nnc(N/N=C/c2ccc(-c3ccc([N+](=O)[O-])cc3)o2)n1N | 64.5* | -3.5 | 6.6 | 4.8 | 3.9 | 4.4
Cn1c(Cc2cccs2)nnc1SCC(=O)Nc1ccc2cn[nH]c2c1 | 31.4* | · | · | · | · | 4.5
O=C(NC1CCCC1)C1CSCCS(=O)(=O)N1Cc1ccc(F)cc1 (stereo not drawn) | -4.8 | · | · | · | · | ·
Cc1ccc2[nH]c3c(c2c1)CCCC3C(N)=O (stereo not drawn) | -3.7 | 7.8 | -0.2 | 7.6 | 3.4 | ·
O=C(CSc1nnc(-c2cnccn2)n1-c1ccccc1)Nc1ccc2cn[nH]c2c1 | -0.1 | · | · | · | · | ·
CC(C)CN1C(=O)C[C@@]2(C(=O)N(C)c3ccc(NC(=O)C(F)(F)F)cc32)C1c1ccccc1 (stereo partly drawn) | 4.0 | · | · | · | · | ·
NC(=O)c1ccc(NC(=O)COC(=O)c2ccccc2SCC(=O)N2CCCC2)cc1 | 32.9* | · | -18.0 | · | · | -6.1
CCc1nnc(N/N=C/c2cc(C)c(C)cc2C)n1N | 74.5* | -2.9 | 5.9 | -3.2 | -3.0 | -21.5
S=C(Nc1ccc2nsnc2c1)N1CCCC1 | 104.8* | 1.3 | 1.8 | 25.1 | -1.1 | -12.3
CCCCN(C(=O)CC1CCCCC1)c1c(N)n(CC(C)C)c(=O)[nH]c1=O | 31.6* | · | 5.6 | · | · | -27.0
C[C@H](O)C#Cc1cnc2c(c1)C(=O)N([C@H](C)CO)C[C@@H](C)[C@@H](CN(C)Cc1ccc(-c3ccccc3)cc1)O2 | -7.7 | · | -20.0 | · | · | ·
Cc1ccc(OCCNS(=O)(=O)c2ccc(Cl)cc2)cc1 | 10.8 | · | -23.5 | · | · | ·
COC(=O)[C@]12C[C@H](CC(=O)NCC3CCCCC3)C(=O)N(Cc3ccccc3)C1=C[C@H](COCc1ccccc1)O[C@@H]2C | 5.0 | · | · | · | · | ·
COc1ccc(C2C(C(=O)Nc3c(C)cccc3C)CCC(=O)N2c2ccc(OC)cc2)cc1 (stereo not drawn) | -6.0 | · | · | · | · | ·
CC(=O)[C@H]1[C@@H]2C(=O)N(c3cccc(Cl)c3)C(=O)[C@@H]2[C@H]2c3ccccc3C=CN21 | 93.5* | · | -0.7 | -4.3 | -12.2 | 82.0*
SMILES | CCHF vOTU inh-1 | BJeLR lethal | MazEF act | VHR inh abs | SARS 3CLpro inh | CCHF vOTU inh-2
O=C(Nc1ccc2ncccc2c1)c1cc(-c2ccc(Cl)cc2)nc2ccccc12 | -1.2 | · | · | · | · | ·
CN(Cc1ccccc1F)C(=O)C1CCC(CNS(=O)(=O)c2cccc3cccnc23)CC1 (stereo not drawn) | 7.1 | · | · | · | · | ·
Cc1ccc(-c2c3c(nc4sc(C(N)=O)c(N)c24)CCCC3)o1 | 6.7 | -3.5 | 11.6 | 30.1 | -6.4 | ·
COc1ccc(C(=O)CSc2nnc(CNc3ccc(C)cc3C)n2Cc2ccco2)cc1 | 0.5 | -12.3 | 1.1 | 10.0 | 3.1 | ·
COC(=O)C(Cc1ccccc1)NC(=O)C(CC(C)C)NC(=O)OC(C)(C)C (stereo not drawn) | 1.0 | -12.6 | -0.3 | 2.9 | -4.6 | ·
Cc1c(N=C2C=CC(=O)c3ccccc32)c(=O)n(-c2ccccc2)n1C | 90.4* | 1.5 | 4.7 | 10.8 | -0.8 | -6.1
COc1cc(Nc2ccccc2Cl)c([N+](=O)[O-])nc1[N+](=O)[O-] | 31.2* | -6.6 | -2.1 | 7.6 | 0.6 | -6.6
Cc1ccc(NC2=C(NCCO)C(=O)c3ccccc3C2=O)cc1 | 114.8* | -2.5 | -2.4 | 1.3 | 6.7 | 42.0*
COC(=O)COc1ccc(S(=O)(=O)NC2CCCCCC2)cc1 | 54.6* | -4.3 | 9.6 | 14.5 | -0.1 | -17.3
CN(CCO)c1ccc2c(c1)Oc1ccccc1CN(Cc1cn(Cc3cccc(C(F)(F)F)c3)nn1)S2(=O)=O | 9.4 | · | · | · | · | ·

High-throughput results (PubChem BioAssay)
